# Measurements from PubChem BioAssay (NCATS).
# Results filed as inconclusive are left out. A call without a number means that no potency is given here. The source made the active and inactive calls. Unless noted, calls follow the shape of the dose curve; as a rule, active = well fitted curve in the direction sought with a large enough effect; inconclusive = small, poorly fitted or top-dose-only effect, or another doubt; inactive = no such curve, though single readings can be large; an effect the other way counts as inactive or inconclusive.
# Assays:
# [1] = target: Estrogen receptor (Homo sapiens) (UniProt P03372); assay: qHTS assay for small molecule antagonists of estrogen receptor alpha signaling (AID 588513; active = well fitted curve in the direction sought with a large enough effect in the signal ratio, with a control signal flat, not every such curve was filed as active; the % refers to the signal ratio; also: potency is read from the fitted curve at half-maximal effect); settings: ER-alpha-UAS-bla HEK293, beta-lactamase ratio, antagonist mode; series mostly up to 76.9 µM
# Summary of the method: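 Beta-lactamase reporter, antagonist mode, HEK 293 GripTite cells; 0.5nM E2 stimulus, 18 h, 37 C; CCF4 dye 2 h RT; fluorescence. IC50 and efficacy from Hill fits, normalized to E2 and DMSO.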
# [2] = target: Estrogen receptor (Homo sapiens) (UniProt P03372); assay: qHTS assay for small molecule agonists of estrogen receptor alpha signaling (AID 588514; calls by dose curve; also: nearly all actives have a fitted effect of over 70% in size); settings: ER-alpha-UAS-bla HEK293, beta-lactamase ratio, 18 h, percent of full estradiol response, vehicle zero; series mostly up to 76.8 µM
# Summary of the method: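 Cells were plated at 5000/well, incubated 4 hrs at 37 C, dosed with compound titration series, incubated 18 hrs at 37 C, loaded with CCF4 dye for 2 hrs at RT, then fluorescence was read.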
# [3] = target: Androgen receptor (Homo sapiens) (UniProt P10275); assay: qHTS assay for small molecule antagonists of androgen receptor signaling (AID 588516; active = well fitted curve in the direction sought with a large enough effect in the signal ratio, with a control signal flat, not every such curve was filed as active; the % refers to the signal ratio; also: potency is read from the fitted curve at half-maximal effect); settings: AR-UAS-bla HEK293, beta-lactamase ratio, antagonist mode, 16 h
# Summary of the method: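 HEK293 AR-UAS-bla cells, 10% dialyzed FBS medium; cpd titration + R1881 10 nM final, 16 h 37 C; CCF4 2 h RT; FRET ratio; IC50/efficacy via Hill fit.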
# [4] = target: Bile acid receptor (Homo sapiens) (UniProt Q96RI1); assay: qHTS assay for small molecule antagonists of farnesoid X receptor signaling (AID 588526; calls by dose curve; also: potency is read from the fitted curve at half-maximal effect); settings: HEK293T FXR-UAS-bla, beta-lactamase ratio, antagonist mode; series mostly up to 76.7 µM
# Summary of the method: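 Antagonist mode: titrated compounds tested against chenodeoxycholic acid stimulation (normalized to 50 uM CDCA and DMSO) in GeneBLAzer HEK293T cells for 16 h. Beta-lactamase read by CCF4 fluorescence; IC50 from Hill fits.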
# [5] = target: Ubiquitin carboxyl-terminal hydrolase 1 (Homo sapiens) (UniProt O94782); assay: Inhibitors of USP1/UAF1: Pilot qHTS (AID 504865); settings: purified USP1/UAF1, Ub-rhodamine cleavage fluorescence; series mostly up to 114 µM;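 also: rhodamine fluorescence freed from ubiquitin-rhodamine substrate followed over time; top concentration of the series differs between compounds; nearly all actives have a fitted effect of over 35% in size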
# Summary of the method: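 1nM USP1/UAF1 + cpd, 15 min RT; start w/ Ub-Rho 150nM final; kinetic FL 480/540 nm, 6 reads q60 s. Buffer 50mM HEPES pH 7.8, 0.5mM EDTA, 1mM TCEP, 0.01% Tween-20, 0.1 mg/ml BSA.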
# [6] = target: DNA dC->dU-editing enzyme APOBEC-3G (Homo sapiens) (UniProt Q9HC16); assay: qHTS for inhibitors of Vif-A3G interactions: Validation (AID 588379); settings: Vif-A3G protein interaction assay; series mostly up to 46.1 µM
# Summary of the method: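 HeLa cells stably expressing Vif and A3G-eYFP, 700 cells/well, incubated overnight at 37 deg C, then exposed to compound overnight at 37 deg C. Inhibition of Vif-mediated degradation read as increased yellow fluorescence (Ex 488/Em 500-530) by laser-scanning cytometry.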
# [7] = target: Phosphoglycerate kinase, glycosomal (Trypanosoma brucei brucei) (UniProt P07378); assay: qHTS Validation Assay to Find Inhibitors of Phosphoglycerate Kinase (AID 504547); settings: enzymatic PGK inhibition, coupled luminescence read-out; series mostly up to 57.5 µM
# Summary of the method: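 PGK activity was coupled to GAPDH (100nM final), which generates the unstable substrate 1,3-bisphosphoglycerate in-well. Reactions ran 60 minutes at room temperature in 100mM TEA pH 7.6, 5mM MgCl2, 0.01% Tween-20, then Kinase-Glo Plus luminescence was read.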
# [8] = target: phosphoglycerate mutase (Leishmania major) (UniProt Q4Q090); assay: qHTS Validation Assay to Find Inhibitors of Phosphoglycerate Mutase (AID 504548); settings: biochemical enzyme activity; series mostly up to 57.5 µM
# Summary of the method: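 Luminescent end-point read-out via Kinase-GloPlus after a 10-minute development. Reaction: 1.25nM Leishmania major PGAM with substrate and compound, 45 minutes at room temperature in TEA buffer (pH 7.6) with MgCl2 and Tween-20.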
# [9] = qHTS for Inhibitors of ATXN expression: Validation of Cytotoxic Assay (AID 588349); settings: cytotoxicity counter-screen for ATXN expression inhibitors, cell viability; series mostly up to 57.1 µM
# Summary of the method: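 Read-out: ATP-based luminescence (CellTiter Glo) reflecting viability of HEK293 cells after 72 hr incubation at 37 degrees C with a concentration series of each compound.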
# [10] = qHTS for Inhibitors of ATXN expression: Validation (AID 588378); settings: cell-based ATXN2 expression reporter assay, luminescence; series mostly up to 57.1 µM; also: nearly all actives have a fitted effect of over 75% in size
# Summary of the method: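 Cells: HEK293-ATXN2-FFLuc, phenol-red free DMEM, 2 h attachment. Compound pin-transfer, 24 h, 37 degrees C, 5% CO2. CellTiter-Fluor 30 min, Ex405/Em525; Bright-Glo 5 min, luminescence 2 s exposure.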
# Sequence of Ubiquitin carboxyl-terminal hydrolase 1 (Homo sapiens) (O94782 whole entry, looked up): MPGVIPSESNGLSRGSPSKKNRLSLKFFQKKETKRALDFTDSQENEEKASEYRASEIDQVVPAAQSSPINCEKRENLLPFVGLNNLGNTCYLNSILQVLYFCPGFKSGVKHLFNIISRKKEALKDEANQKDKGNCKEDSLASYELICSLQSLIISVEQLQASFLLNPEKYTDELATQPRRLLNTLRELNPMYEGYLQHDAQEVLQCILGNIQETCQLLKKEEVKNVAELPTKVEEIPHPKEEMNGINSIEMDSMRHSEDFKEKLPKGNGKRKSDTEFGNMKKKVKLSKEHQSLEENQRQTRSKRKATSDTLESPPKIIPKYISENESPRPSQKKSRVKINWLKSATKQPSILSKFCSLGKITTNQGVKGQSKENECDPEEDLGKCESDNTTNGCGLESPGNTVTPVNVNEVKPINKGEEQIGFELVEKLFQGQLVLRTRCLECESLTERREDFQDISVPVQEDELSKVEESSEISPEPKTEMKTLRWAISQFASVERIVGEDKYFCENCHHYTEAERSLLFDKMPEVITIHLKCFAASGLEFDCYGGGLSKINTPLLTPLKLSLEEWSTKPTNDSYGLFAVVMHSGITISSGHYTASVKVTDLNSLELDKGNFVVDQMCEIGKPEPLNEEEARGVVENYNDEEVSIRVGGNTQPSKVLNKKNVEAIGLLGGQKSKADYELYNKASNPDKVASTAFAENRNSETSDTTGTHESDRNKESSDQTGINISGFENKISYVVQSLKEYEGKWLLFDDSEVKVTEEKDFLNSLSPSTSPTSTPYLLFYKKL
# Sequence of Bile acid receptor (Homo sapiens) (Q96RI1 whole entry, looked up): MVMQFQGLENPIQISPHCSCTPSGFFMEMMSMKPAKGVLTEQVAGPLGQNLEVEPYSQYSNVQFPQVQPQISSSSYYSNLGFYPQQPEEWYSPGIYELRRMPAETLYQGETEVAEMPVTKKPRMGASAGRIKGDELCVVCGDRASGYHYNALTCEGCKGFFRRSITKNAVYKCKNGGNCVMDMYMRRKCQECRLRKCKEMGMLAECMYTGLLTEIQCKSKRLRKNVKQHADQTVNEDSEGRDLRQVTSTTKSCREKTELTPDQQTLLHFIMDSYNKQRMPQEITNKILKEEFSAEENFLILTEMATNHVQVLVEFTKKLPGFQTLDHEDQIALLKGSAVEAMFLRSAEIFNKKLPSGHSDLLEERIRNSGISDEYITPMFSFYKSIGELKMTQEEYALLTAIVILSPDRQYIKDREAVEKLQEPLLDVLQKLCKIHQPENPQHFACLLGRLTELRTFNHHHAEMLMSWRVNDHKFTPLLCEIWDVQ
# Sequence of phosphoglycerate mutase (Leishmania major) (Q4Q090 1-553): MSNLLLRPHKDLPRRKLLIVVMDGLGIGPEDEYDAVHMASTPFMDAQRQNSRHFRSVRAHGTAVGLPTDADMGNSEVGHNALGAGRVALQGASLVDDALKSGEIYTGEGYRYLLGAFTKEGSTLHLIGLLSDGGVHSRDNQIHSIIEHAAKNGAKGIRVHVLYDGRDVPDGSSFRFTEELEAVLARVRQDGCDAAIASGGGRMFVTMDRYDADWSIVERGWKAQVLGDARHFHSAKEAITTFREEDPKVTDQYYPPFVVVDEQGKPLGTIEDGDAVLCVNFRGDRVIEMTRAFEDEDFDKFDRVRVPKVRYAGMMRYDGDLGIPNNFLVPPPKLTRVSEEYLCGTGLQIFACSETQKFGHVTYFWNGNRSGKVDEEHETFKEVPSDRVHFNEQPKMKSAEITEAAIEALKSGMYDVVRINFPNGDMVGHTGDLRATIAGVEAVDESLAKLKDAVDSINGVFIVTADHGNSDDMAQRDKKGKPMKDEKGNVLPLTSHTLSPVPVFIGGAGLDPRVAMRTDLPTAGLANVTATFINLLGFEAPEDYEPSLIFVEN
# Sequence of Estrogen receptor (Homo sapiens) (P03372 whole entry, looked up): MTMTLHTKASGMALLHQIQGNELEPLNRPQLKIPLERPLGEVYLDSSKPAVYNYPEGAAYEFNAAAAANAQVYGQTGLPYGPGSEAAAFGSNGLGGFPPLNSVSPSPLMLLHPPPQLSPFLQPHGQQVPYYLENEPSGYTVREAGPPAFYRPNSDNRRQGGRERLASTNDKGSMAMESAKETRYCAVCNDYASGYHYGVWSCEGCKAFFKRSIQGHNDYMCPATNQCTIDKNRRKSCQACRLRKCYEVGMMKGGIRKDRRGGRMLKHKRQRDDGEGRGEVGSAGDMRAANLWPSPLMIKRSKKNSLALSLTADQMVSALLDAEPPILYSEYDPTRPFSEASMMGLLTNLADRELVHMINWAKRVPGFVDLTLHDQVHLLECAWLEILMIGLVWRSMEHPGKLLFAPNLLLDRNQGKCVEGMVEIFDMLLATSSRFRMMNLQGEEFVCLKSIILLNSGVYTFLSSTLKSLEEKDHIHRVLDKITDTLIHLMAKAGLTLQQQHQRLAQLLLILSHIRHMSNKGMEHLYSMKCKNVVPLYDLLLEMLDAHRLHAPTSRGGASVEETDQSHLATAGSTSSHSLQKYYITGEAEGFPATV
# Sequence of DNA dC->dU-editing enzyme APOBEC-3G (Homo sapiens) (Q9HC16 whole entry, looked up): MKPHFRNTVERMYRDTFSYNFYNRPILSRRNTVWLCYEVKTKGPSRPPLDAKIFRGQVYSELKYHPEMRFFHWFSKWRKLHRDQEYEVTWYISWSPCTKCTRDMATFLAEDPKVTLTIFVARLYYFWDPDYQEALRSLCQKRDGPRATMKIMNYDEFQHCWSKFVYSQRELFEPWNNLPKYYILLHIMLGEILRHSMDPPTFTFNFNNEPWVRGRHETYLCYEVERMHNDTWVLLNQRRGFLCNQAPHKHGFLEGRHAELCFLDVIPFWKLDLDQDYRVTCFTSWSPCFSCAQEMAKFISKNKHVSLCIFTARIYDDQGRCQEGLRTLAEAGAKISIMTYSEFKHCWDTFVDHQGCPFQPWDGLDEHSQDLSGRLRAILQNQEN
# Sequence of Phosphoglycerate kinase, glycosomal (Trypanosoma brucei brucei) (P07378 whole entry, looked up): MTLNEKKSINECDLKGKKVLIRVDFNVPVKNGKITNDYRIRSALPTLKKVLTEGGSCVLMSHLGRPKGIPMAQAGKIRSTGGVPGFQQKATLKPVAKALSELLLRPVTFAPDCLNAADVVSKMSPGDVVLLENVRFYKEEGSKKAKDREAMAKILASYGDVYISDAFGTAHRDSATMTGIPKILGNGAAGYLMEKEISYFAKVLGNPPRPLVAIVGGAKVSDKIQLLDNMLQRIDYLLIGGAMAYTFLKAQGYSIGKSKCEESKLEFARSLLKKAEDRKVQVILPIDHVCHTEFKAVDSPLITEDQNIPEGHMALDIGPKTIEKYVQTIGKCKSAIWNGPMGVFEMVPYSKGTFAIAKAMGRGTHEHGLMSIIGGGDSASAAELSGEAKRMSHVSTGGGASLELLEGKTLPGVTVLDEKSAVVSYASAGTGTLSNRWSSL
# Sequence of Androgen receptor (Homo sapiens) (P10275 whole entry, looked up): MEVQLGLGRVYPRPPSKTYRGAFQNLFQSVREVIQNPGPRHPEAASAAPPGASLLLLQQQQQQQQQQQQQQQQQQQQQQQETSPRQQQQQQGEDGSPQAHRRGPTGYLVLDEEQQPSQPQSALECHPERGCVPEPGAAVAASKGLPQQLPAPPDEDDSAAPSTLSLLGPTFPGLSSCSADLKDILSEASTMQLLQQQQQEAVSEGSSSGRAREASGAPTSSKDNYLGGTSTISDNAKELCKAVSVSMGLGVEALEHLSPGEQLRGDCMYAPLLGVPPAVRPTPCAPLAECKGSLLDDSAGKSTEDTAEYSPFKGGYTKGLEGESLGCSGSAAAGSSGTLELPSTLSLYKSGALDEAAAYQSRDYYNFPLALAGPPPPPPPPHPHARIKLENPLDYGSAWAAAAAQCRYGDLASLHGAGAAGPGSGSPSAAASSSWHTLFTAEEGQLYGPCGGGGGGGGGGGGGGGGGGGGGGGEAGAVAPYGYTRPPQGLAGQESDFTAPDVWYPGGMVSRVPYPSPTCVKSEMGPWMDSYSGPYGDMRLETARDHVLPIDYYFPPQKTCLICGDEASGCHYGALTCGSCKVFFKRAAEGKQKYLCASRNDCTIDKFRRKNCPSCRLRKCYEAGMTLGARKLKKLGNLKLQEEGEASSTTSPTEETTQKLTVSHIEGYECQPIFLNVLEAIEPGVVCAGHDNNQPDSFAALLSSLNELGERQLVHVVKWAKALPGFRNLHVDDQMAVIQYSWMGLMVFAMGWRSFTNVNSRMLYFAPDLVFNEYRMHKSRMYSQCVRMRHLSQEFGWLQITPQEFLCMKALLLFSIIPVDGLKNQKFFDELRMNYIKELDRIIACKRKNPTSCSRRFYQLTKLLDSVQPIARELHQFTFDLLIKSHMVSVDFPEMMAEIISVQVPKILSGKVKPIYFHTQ
compound,measurement,setting,value
CC(C=CC1=C(C)CCCC1(C)C)=CC=CC(C)=CC(=O)Nc1ccc(O)cc1,Potency,[1],31.6 µM [inhibitor] (active)
same,outcome,[2],inactive
same,Potency,[3],35.5 µM (active)
same,Potency,[4],39.8 µM (active)
CCN1CCN(C(=O)N[C@H](C(=O)N[C@@H]2C(=O)N3C(C(=O)O)=C(CSc4nnnn4C)CS[C@@H]23)c2ccc(O)cc2)C(=O)C1=O,outcome,[5],inactive
CN(N=O)C(=O)N[C@H]1C(O)OC(CO)[C@@H](O)[C@H]1O (some centres not stated),outcome,[5],inactive
same,outcome,[6],inactive
O=c1[nH]c(=O)n([C@H]2C[C@@H](O)[C@@H](CO)O2)cc1C=CBr,outcome,[7],inactive
same,outcome,[8],inactive
same,outcome,[5],inactive
same,outcome,[9],inactive
same,outcome,[10],inactive
CC(C)[C@H](CO)Nc1nc(Nc2cccc(Cl)c2)c2ncn(C(C)C)c2n1,outcome,[6],inactive
COc1ccc2c(c1OC)C(=O)OC2[C@H]1c2c(cc3c(c2OC)OCO3)CCN1C (some centres not stated),outcome,[5],inactive
COc1ccc2cc([S+]([O-])Cc3ncc(C)c(OC)c3C)nc2c1,outcome,[7],inactive
same,outcome,[8],inactive
same,outcome,[9],inactive
same,outcome,[10],inactive
COc1ccc([C@@H]2CNC(=O)C2)cc1OC1CCCC1,outcome,[5],inactive
same,outcome,[6],inactive
COc1cc2c(cc1O)CCC1C2CC[C@@]2(C)C1CC[C@@H]2O (some centres not stated),outcome,[6],inactive
c1coc(CNc2ncnc3nc[nH]c23)c1,outcome,[5],inactive
same,outcome,[6],inactive
CCOC(=O)C1=C(C)NC(=S)NC1c1cccc(O)c1 (configuration not stated),outcome,[5],inactive
same,outcome,[6],inactive
Cc1ccc(O)c(C(CCN(C(C)C)C(C)C)c2ccccc2)c1 (configuration not stated),outcome,[5],inactive
COc1ccc(C(C)=O)c(O)c1,outcome,[5],inactive
O=C1c2cccc(O)c2C(=O)c2c(O)cc(CO)cc21,Potency,[4],inactive
O=c1c(O)c(-c2ccc(O)c(O)c2)oc2cc(O)ccc12,outcome,[6],inactive
C[C@@]12C(=O)OC(=O)[C@@]1(C)C1CCC2O1,outcome,[5],inactive
O=C(O)C=Cc1ccc(Cn2ccnc2)cc1,outcome,[5],inactive
same,outcome,[6],inactive
OCC(O)C(O)C(O)CO (configuration not stated),outcome,[5],inactive
CC(Oc1ccc(O)cc1)(P(=O)(O)O)P(=O)(O)O,outcome,[6],inactive
Cc1cc(O)c2c(c1)C(=O)c1cccc(O)c1C2=O,outcome,[5],inactive
same,outcome,[6],inactive
same,Potency,[1],inactive
same,Potency,[4],inactive
OC[C@@H](O)[C@@H](O)[C@H](O)[C@@H](O)CO,Potency,[1],inactive
same,outcome,[2],inactive
Nc1nc2c(c(=O)[nH]1)N(C=O)[C@H](CNc1ccc(C(=O)N[C@@H](CCC(=O)O)C(=O)O)cc1)CN2,outcome,[5],inactive
COc1cc2ncnc(Nc3cccc(Br)c3)c2cc1OC,outcome,[6],inactive
CN(C)CC[C@H](c1ccc(Cl)cc1)c1ccccn1,outcome,[5],inactive
CN[C@H](CC(C)C)C(=O)N[C@H]1C(=O)N[C@@H](CC(N)=O)C(=O)N[C@@H]2C(=O)N[C@H]3C(=O)N[C@H](C(=O)N[C@H](C(=O)O)c4cc(O)cc(O)c4-c4cc3ccc4O)[C@H](O)c3ccc(c(Cl)c3)Oc3cc2cc(c3O[C@@H]2O[C@H](CO)[C@@H](O)[C@H](O)[C@@H]2O[C@H]2C[C@](C)(N)[C@H](O)[C@H](C)O2)Oc2ccc(cc2Cl)[C@H]1O,outcome,[7],inactive
same,outcome,[8],inactive
same,outcome,[9],inactive
same,outcome,[10],inactive
